# Laboratory results taken from PubChem BioAssay AID2147 (National Center for Advancing Translational Sciences (NCATS), 2009).
# Values joined by “and” are separate entries in the source; they are usually repeats but may differ in a detail not shown here. Equal values may be shown once. Among all 230,000 compounds or so, about 3,600 (1.6%) were called active. A call without a number means that no potency is given here. Not shown: some 15% with an inconclusive outcome. This is one part of a sample in which actives are shown more often than they occur. Calls come from the whole dose curve; as a rule, active = well fitted inhibition curve with a large enough effect (not every such curve was filed as active); inconclusive = small, poorly fitted or top-dose-only effect, or another doubt; inactive = no such curve, though single readings can be large or run the other way. Where a structure was tested more than once in an assay, its records may differ in their call.
# Target: Lysine-specific demethylase 4E (Homo sapiens) (UniProt B2RXH2)
# Assay: qHTS Assay for Inhibitors of Human Jumonji Domain Containing 2E (JMJD2E)
# Conditions: JMJD2E catalytic domain, FDH-coupled NADH fluorescence (FDH is formaldehyde dehydrogenase); series mostly up to 57.1 µM
# Text: Assay Provider: Structural Genomics Consortium [SGC] Screening Center PI: Austin, C.P. Screening Center: NIH Chemical Genomics Center [NCGC] The fine interplay among methylation states of several lysine residues on the tails of histone proteins is a major determinant of the transcriptional state of the associated DNA coding regions and is commonly referred to as the histone code. Histone lysine demethylases catalyze the removal of methyl groups from methylated lysine sidechains on histones H3 and H4, thus antagonizing the reactions catalyzed by histone lysine methyltransferases. […] In search for novel inhibitors of JMJD2E demethylase, a member of the largest set of histone demethylases belonging to the Fe(II) and 2-oxoglutarate oxygenase (2OG) superfamily, we performed a quantitative high-throughput screen (Inglese 2006) by using an assay which utilizes a trimethylated peptide substrate corresponding to a fragment of histone H3 (sequence ARKme3STGGK) with detection of the formaldehyde co-product in real time by a formaldehyde dehydrogenase (FDH) coupled reaction. FDH catalyzes oxidation of formaldehyde to formic acid with the concomitant reduction of the non-fluorescent beta-nicotinamide adenine dinucleotide hydrate (NAD+) cofactor to the fluorescent NADH co-product. References: Inglese, J., Auld, D., Jadhav, A., Johnson, R., Simeonov, A., Yasgar, A., Zheng, W. and Austin, C. Proc Natl Acad Sci USA 2006, 103, 11473-11478. N. R. Rose, S. S. Ng, J. Mecinovic, B. M. Lienard, S. H. Bello, Z. Sun, M. A. McDonough, U. Oppermann and C. J. Schofield, J Med Chem, 2008, 51, 7053-7056. Sakurai, M., Rose, N., Schultz, L., Quinn, A., Jadhav, A., Ng, S., Oppermann, U., Schofield, C.J. and Simeonov, A. Mol BioSystems 2009, in press. S. Michael, D. Auld, C. Klumpp, A. Jadhav, W. Zheng, N. Thorne, C. Austin, J. Inglese and A. Simeonov, Assay Drug Dev Technol, 2008, 6, 637-657.
# Reagents and Controls: Ferrous ammonium sulfate, (+)-sodium L-ascorbate, beta-nicotinamide adenine dinucleotide hydrate (NAD+), Tween-20, formaldehyde dehydrogenase from P. putida (FDH), and disodium 2-oxoglutarate were from Sigma (St. Louis, MO). Black solid-bottom 384-well or 1,536-well assay plates were from Greiner Bio-One (Monroe, NC). Enzyme was supplied by Prof. Udo Oppermann, SGC-Oxford. The catalytic domain of human JMJD2E (residues 1-337) was produced as an N-terminally His6-tagged protein in E. coli, and purified by Ni-affinity chromatography and size-exclusion chromatography, and stored in HEPES 50 mM/ NaCl 500 mM pH 7.5, as reported in Rose 2008. The trimethylated histone peptide substrate ARK(me3)STGGK was synthesized and HPLC-purified by the Tufts University Core Facility (Boston, MA). Substrate solution (Sakurai 2009) contained 50 uM ARK(me3)STGGK, 0.00025 U/uL FDH, 50 uM 2-oxoglutarate, 250 uM NAD+, 1 mM ascorbate, and 10 uM ferrous ammonium sulfate. Controls and plate map: Buffer (150 mM HEPES pH 7.5 containing 0.01% Tween-20) in columns 3 and 4 as negative control (no enzyme) and 100 nM JMJD2E final concentration in columns 1,2, and 5-48. Assay Steps: Enzyme and buffer solutions (3 uL) were dispensed into a 1,536-well Greiner black solid-bottom assay plate. The library compounds (23 nL) were transferred using a Kalypsys pintool equipped with 1,536-pin array. The plate was incubated at room temperature (15 min), and then a 1 uL aliquot of substrate solution was added to initiate the reaction. The plate was transferred to ViewLux imager where an initial reading using standard UV optics (Ex 340 nm, Em 450 nm) was obtained. The plate was then removed from the reader, incubated for 30 minutes at room temperature, and returned to the reader for a second fluorescence reading. A fully automated robotic screening system (Kalypsys Inc, San diego, CA) was used to perform the above steps as described previously (Michael 2008). […]
# Note: nearly all actives have a fitted effect of over 50% in size.
# Potency is the fitted concentration of half-maximal effect.
# Chain of Lysine-specific demethylase 4E (Homo sapiens) (B2RXH2 1-337 limits assumed): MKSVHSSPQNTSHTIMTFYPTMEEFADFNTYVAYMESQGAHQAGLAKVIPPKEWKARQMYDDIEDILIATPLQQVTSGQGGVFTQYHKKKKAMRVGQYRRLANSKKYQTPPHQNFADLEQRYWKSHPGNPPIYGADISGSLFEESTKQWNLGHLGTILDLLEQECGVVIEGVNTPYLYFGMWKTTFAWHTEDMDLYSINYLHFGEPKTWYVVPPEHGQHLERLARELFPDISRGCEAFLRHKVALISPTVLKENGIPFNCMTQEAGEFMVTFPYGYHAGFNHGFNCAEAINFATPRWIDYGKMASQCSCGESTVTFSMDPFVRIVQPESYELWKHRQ
row,SMILES,Potency
1,O=C(c1cc(COc2c(F)cccc2F)on1)N1CCSCC1,inactive
2,Cc1cc(N2CCN(c3ccccc3)CC2)nc(N2CCOCC2)n1,inactive
3,CC(C)C[C@@H](CC(=O)N[C@@H](CCC(=O)O)CC(=O)O)NC(=O)[C@@H]1CCCC[C@H]1NC(=O)C[C@@H](NC(=O)C[C@H](Cc1c[nH]c2ccccc12)NC(=O)[C@@H]1CCCC[C@H]1N)C(C)C,15.8 µM (active)
4,Cc1ccc(NC(=O)/C(=C\c2ccccc2)NC(=O)c2ccco2)cc1,inactive
5,CSc1nnnn1-c1c(C)cc(C)cc1C,inactive
6,Cc1ccc(-c2nc(-c3cccnc3)sc2CC(=O)Nc2ccc(C)c(Cl)c2)cc1,15.8 µM (active)
7,Cn1c(SCC(=O)Nc2ccc(Cl)cc2)nc(O)cc1=O,inactive
8,CCOC(=O)N1CCN(C(=O)c2cn(C)c3ccc(S(=O)(=O)N4CCCC4)cc3c2=O)CC1,inactive
9,COC(=O)N(NC(=O)C(O)(C(C)C)C(C)C)c1ccccc1,inactive
10,CCOc1cccc(/C=N/NC(=S)NCCN2CCOCC2)c1O,35.5 µM (active)
11,Cc1ccc(/C=N/NC(=O)CSc2nc3ccccc3o2)cc1,inactive
12,CCN1/C(=C/c2ccc3ccc(C)cc3[n+]2CC)Sc2ccccc21,inactive
13,COc1ccccc1OCC(=O)O/N=C(\N)c1ccccn1,inactive
14,CC(C)OCCCNC(=O)c1ccc(C2SCC(=O)N2Cc2ccco2)cc1 (stereo not given),inactive
15,CCN(CC)CC1(O)CCN(C(=O)c2ccc(Cl)c(Cl)c2)CC1,inactive
16,CC(=O)Nc1nc2c(s1)C(=O)NCC(C)(C)C2,inactive
17,CCN(CC(=O)NCCc1ccccc1)S(=O)(=O)c1ccccc1,inactive
18,COC(=O)c1c(C)oc(C)c1S(=O)(=O)NCc1ccc(Cl)cc1,inactive
19,Cc1ccnc(Nc2nc3ccccc3s2)n1,inactive
20,O=S(=O)(Nc1n[nH]c(C(F)(F)F)n1)c1ccccc1,inactive
21,COc1ccc(OCc2n[nH]c(=S)n2N)cc1,15.8 µM (active)
22,Cc1nc2cccnc2nc1C,inactive
23,OCCC1CN(Cc2ccc(Oc3ncccn3)cc2)CCN1CCc1ccccc1 (stereo not given),inactive
24,Cc1nc2ccccc2n1CC(=O)N/N=C/c1cccnc1,inactive
25,COc1ccc(C(C[N+](=O)[O-])n2nc(C)cc2C)cc1 (stereo not given),inactive
26,Cc1cc(OCCCCOc2ccc(C#N)cc2)ccc1[N+](=O)[O-],inactive
27,CCOc1ccccc1N=C1NC(=O)CS1,inactive

row,SMILES,Potency
1,COCCNC(=O)/C(C#N)=C/c1cccc(OCc2ccccc2)c1,inactive
2,CCC(=O)/C=C1\Sc2ccccc2N1CC,inactive
3,O=c1oc2c(CN3CCCCC3)c(O)ccc2c2c1CCCCC2,3.16 µM (active)
4,Oc1ccc(-c2nnc(Nc3ccccc3)c3ccccc23)cc1,inactive
5,O=C(NC1CC1)C1=C[C@H](c2c[nH]c3ccccc23)C[C@H](OCc2ccc(CO)cc2)O1,inactive
6,CN(C)S(=O)(=O)c1cccc(C(=O)Nc2cccnc2)c1,inactive
7,COCCN1C=C2C(=O)C(C)(OC(=O)C3CCCC3)C(=O)C=C2C=C1c1ccsc1 (stereo not given),3.55 µM (active)
8,Oc1ccc(N=Cc2sc3ccccc3c2Cl)cc1,12.6 µM (active)
9,O=c1[nH]c(=S)[nH]c2[nH]c(=S)[nH]c12,28.2 µM (active)
10,COc1ccc(C(=O)C2CCCN(C(=O)c3cnsn3)C2)c(C)c1 (stereo not given),inactive
11,Cc1noc(C)c1-c1nc(CSc2ccc(Cl)cc2)no1,inactive
12,CCOC(=O)C1CCN(CCC(=O)Nc2cccc(C)c2)CC1,inactive
13,O=C(C[n+]1ccc2c(c1)nnn2-c1ccccc1)c1ccc(Cl)cc1,inactive
14,Cc1cc(C)c(NC(=O)CS(=O)CC(=O)Nc2cccnc2)c(C)c1 (stereo not given),inactive
15,CCOC(=O)c1ccc(N=C2SC(C(=O)NC)CC(=O)N2CCc2ccccc2)cc1 (stereo not given),inactive
16,COCCCNC(=S)N(Cc1ccccc1)Cc1ccc(F)cc1,inactive
17,O=C(CCCl)Nc1ccc(S(=O)(=O)NCc2ccco2)cc1,inactive
18,OCC1(Cc2ccccc2C(F)(F)F)CCN(Cc2ccncc2)CC1,inactive
19,O=C(Nc1ccc(N2CCN(C(=O)c3ccccc3)CC2)c(Cl)c1)c1ncn[nH]1,inactive
20,COc1ccc(/C=C/C(=O)Nc2ccc(C)cc2)cc1S(=O)(=O)N1CCOCC1,inactive
21,CC(C)NC[C@H](O)c1ccc2ccccc2c1,inactive
22,O=C(COc1ccc([N+](=O)[O-])cc1Cl)Nn1cnnc1,inactive
23,c1ccc(Nc2n[nH]nc2-c2ccccc2)cc1,inactive
24,CS(=O)(=O)c1sc(C(=O)NC(=S)Nc2ccc(OC(F)(F)F)cc2)c2c1C=CCC2,inactive
25,Cc1noc(COc2ccccc2OCC(O)CNC(C)(C)C)n1 (stereo not given),inactive
26,COc1ccc(N(C(=O)c2cccnc2)S(=O)(=O)c2ccc3c(c2)n(C)c(=O)n3C)cc1,inactive
27,O=C1CCN(C(=S)NCCc2ccccc2)CC1,inactive

row,SMILES,Potency
1,CCN1/C(=C\c2ccc3ccccc3[n+]2CC)Sc2cc(C)ccc21,1.41 µM (active)
2,Cc1ccc(C)c(SCc2nc3sc(C(=O)O)c(C)c3c(=O)[nH]2)c1,inactive
3,O=c1cnnc(Nc2ccccc2)[nH]1,inactive
4,CCOc1ccc(NC(=O)CCC(=O)N/N=C/c2ccc([N+](=O)[O-])s2)cc1,inactive
5,CCC(C)NC(=O)C1c2ccccc2Oc2ccccc21 (stereo not given),inactive
6,Cc1ccc(S(=O)(=O)N(C)C)cc1NC(=O)c1n[nH]c(=O)c2ccccc12,inactive
7,CCOC(=O)NC(=O)/C(C#N)=C\c1ccccc1,inactive
8,O=C(NCc1nnc(SCC(=O)N2CCC(Cc3ccccc3)CC2)o1)c1ccco1,inactive
9,Cc1cccc(-[n+]2c(-c3cccc(Br)c3)[nH]c3nc4ccccc4nc32)c1,25.1 µM (active)
10,Oc1c(Br)cccc1/C=N/Nc1c(F)c(F)c(F)c(F)c1F,inactive
11,Cc1cccc(-n2cc(CN3CCN(C(=O)c4ncn[nH]4)CC3)c(-c3cccc(F)c3)n2)c1,inactive
12,COc1cccc(/C=N\NC(=O)C2=NNC(=O)C2C)c1O (stereo not given),7.08 µM (active)
13,COc1ccc2c(=O)cc(-c3ccccc3)oc2c1O,inactive
14,CC(C)(C)NC(=O)NCc1ccco1,inactive
15,C[C@@H]1O[C@@H](OC[C@H]2O[C@@H](Oc3c(-c4cccc(O)c4O)oc4cc(O)cc(O)c4c3=O)[C@H](O)[C@@H](O)[C@@H]2O)[C@H](O)[C@H](O)[C@H]1O,7.08 µM (active)
16,CC(=O)c1ccc2c(c1)OCCOCCOc1ccc(C(C)=O)cc1OCCOCCO2,inactive
17,O=C(CCS(=O)(=O)c1ccccc1Cl)Nc1ccc(S(=O)(=O)Nc2ncccn2)cc1,inactive
18,O=C(N/N=C\c1cc(Br)c(Br)o1)C1COc2ccccc2O1 (stereo not given),inactive
19,Cc1ccc(C(=O)NC(=S)Nc2ccccc2C)cc1,inactive
20,Cc1cc(=O)[nH]c(=S)[nH]1,inactive
21,O=C(CNc1ccc(F)cc1F)NC(=O)NCc1ccco1,inactive
22,Cc1ccc(NNC(=O)c2c(F)cccc2Cl)cc1Cl,inactive
23,Cn1c(CSCC(=O)Nc2ccccc2)nnc1SCc1ccccc1,inactive
24,O=C(/C=C/Sc1ncn[nH]1)c1ccc(Cl)cc1,7.08 µM (active)
25,COc1ccc(OC)c(NC(=O)CN(Cc2ccc(Cl)cc2)S(C)(=O)=O)c1,inactive
26,CC(C)CCNC(=O)C1CCC(CNc2c(N3CCC(C)CC3)c(=O)c2=O)CC1 (stereo not given),inactive
27,CC(C)(C)OC(=O)NCCCCCC(=O)N/N=C/c1coc2ccccc2c1=O,inactive

row,SMILES,Potency
1,COc1ccc(OC)c(Nc2nc(-c3ccc(O)c(O)c3)cs2)c1,28.2 µM (active)
2,CCOC(=O)N1CCN(C(c2cccnc2)c2ccc3cccnc3c2O)CC1 (stereo not given),14.1 µM (active)
3,CCN(CC)CCN1C(=O)C(=O)/C(=C(/O)c2ccc(OC)c(OC)c2)C1c1ccccn1 (stereo not given),22.4 µM (active)
4,O=c1[nH]c(CSc2ccccc2)nc2c1oc1ccccc12,inactive
5,COc1c(O)cc2oc(-c3ccc(O)c(O)c3)cc(=O)c2c1O,10 µM (active)
6,CC(=O)c1nnn(-c2ccc(Cl)cc2C#N)c1C,inactive
7,O=C(O)CC/C(=N\NC(=O)c1ccc(F)cc1)c1ccc(Br)cc1,inactive
8,CCOC(=O)/C(C#N)=C/c1ccc(N2CCCCC2)cc1,inactive
9,Cn1c(SCC(=O)N/N=C/c2ccc(O)c(O)c2)nc2ccccc21,25.1 µM (active)
10,O=C1/C(=C/c2cccs2)SC(=S)N1C1CCS(=O)(=O)C1 (stereo not given),inactive
11,COc1cccc(/C=N/NC(=O)c2[nH]nc3c2CCc2ccccc2-3)c1O,inactive
12,Nc1ccccc1SCc1cc([N+](=O)[O-])cc2c1OCOC2,inactive
13,Oc1cc(O)c2c(c1)OC(c1ccc(O)c(O)c1)C(O)C2 (stereo not given),11.2 µM (active)
14,Cc1ccnc(NC(=O)CCC(=O)N(CC(=O)NCCc2ccccc2)Cc2cccs2)c1,inactive
15,CC(C)(C)NCC(O)COc1cccc2[nH]c(=O)[nH]c12 (stereo not given),inactive
16,COc1ccc(Cc2nnc(SC)[nH]c2=O)cc1,inactive
17,COc1ccccc1NC(=S)N1CCN(C(c2ccccc2)c2ccccc2)CC1,inactive
18,COc1ccccc1OCCNCC(O)COc1cccc2[nH]c3ccccc3c12 (stereo not given),inactive and 25.1 µM (active)
19,CCc1ccc[n+](-c2nc([O-])sc2C=O)c1,inactive
20,CN(c1ccccn1)c1ncnc2[nH]ncc12,inactive
21,CSc1ccccc1NC(=O)CN(C)CC(=O)Nc1cccc(Br)c1,inactive
22,O=C(O)CCCCCCCCCC[n+]1ccccc1,inactive
23,Cc1c(CCO)sc[n+]1CC(=O)OC12CC3CC(CC(C3)C1)C2,inactive
24,CC(=O)Nc1ccc(/C=N/Nc2ccc(C(=O)c3c(C)cc4ccccn34)cc2[N+](=O)[O-])cc1,inactive
